In the supplement of paper PMC8975748:
Structures can show the parent of a compound that is named as a salt.

System: Saccharomyces cerevisiae BY4741 SeMeCo community
Assay: z-score of subpopulation abundance vs DMSO median, subpopulation auxotrophic for LU; higher = larger share of this subpopulation than in DMSO controls
Conditions: 10 µM; 24 h; SM minimal medium; subpopulation (auxotrophy): LU
Procedure: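 Fluorescent four-plasmid SeMeCo (self-establishing metabolically cooperating S. cerevisiae BY4741 community; plasmids pH-mRuby2, pL-mWasabi, pU-eCFP, pM-TagRFP657) was grown 24 h in minimal SM medium with each Selleck FDA-approved drug at 10 µM in 384-well plates. Cells were fixed and imaged by high-content confocal microscopy. For each auxotrophic subpopulation (and the prototroph), a z-score gives the deviation from the DMSO vehicle-control population median.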

Structure (SMILES) | z-score of subpopulation abundance
N[C@@H]1CCCCN(c2c(F)cc3c(=O)c(C(=O)O)cn(C4CC4)c3c2Cl)C1 [Besifloxacin HCl] | 0.95
CC(C)NC(=N)NC(=N)Nc1ccc(Cl)cc1 [Proguanil] | -0.48
CCCCCCCCCC(=O)NC1C(Oc2c3cc4cc2Oc2ccc(cc2Cl)C(OC2OC(CO)C(O)C(O)C2NC(C)=O)C2NC(=O)C(NC(=O)C4NC(=O)C4NC(=O)C(Cc5ccc(c(Cl)c5)O3)NC(=O)C(N)c3ccc(O)c(c3)Oc3cc(O)cc4c3)c3ccc(O)c(c3)-c3c(OC4OC(CO)C(O)C(O)C4O)cc(O)cc3C(C(=O)O)NC2=O)OC(CO)C(O)C1O (stereo not given) [Teicoplanin] | 0.07
CCCc1nn(C)c2c(=O)[nH]c(-c3cc(S(=O)(=O)N4CCN(C)CC4)ccc3OCC)nc12 [Sildenafil Mesylate] | 0.91
CC1=C(C(=O)O)N2C(=O)[C@@H](NC(=O)[C@H](N)C3=CCC=CC3)[C@H]2SC1 [Cephradine monohydrate] | 0.27
Nc1nc(N)nc(-c2cc(Cl)ccc2Cl)n1 [Irsogladine] | -1.09
COc1cc(NS(=O)(=O)c2ccc(N)cc2)nc(OC)n1 [SulfadiMethoxine sodium] | -0.82
CC1=C(C(=O)O)N2C(=O)[C@@H](NC(=O)[C@H](N)C3=CCC=CC3)[C@H]2SC1 [Cefradine] | -1.14
CC[C@@H](CO)NCCN[C@@H](CC)CO [Ethambutol 2HCl] | 1.65
CC1=C(C(=O)O)N2C(=O)[C@@H](NC(=O)[C@H](N)c3ccc(O)cc3)[C@H]2SC1 [Cefadroxil hydrate] | -0.23
NS(=O)(=O)Cc1noc2ccccc12 [Zonisamide] | 0.73
COc1cccc(-c2c(C)n(Cc3c(F)cccc3C(F)(F)F)c(=O)n(C[C@H](NCCCC(=O)O)c3ccccc3)c2=O)c1F [Elagolix Sodium] | -0.52
OC(c1ccccc1)(c1ccccc1)C12CC[N+](CCOCc3ccccc3)(CC1)CC2 [Umeclidinium bromide] | -0.42
Cc1noc(NS(=O)(=O)c2ccc(N)cc2)c1C [Sulfisoxazole] | 1.45
NC(=O)Cc1cccc(C(=O)c2ccccc2)c1N [Nepafenac] | -0.55
OC1(c2ccc(Cl)c(C(F)(F)F)c2)CCN(CCCC(c2ccc(F)cc2)c2ccc(F)cc2)CC1 [Penfluridol] | 0.13
CC1(C)S[C@@H]2[C@H](NC(=O)COc3ccccc3)C(=O)N2[C@H]1C(=O)O [Penicillin V potassium salt] | -0.1
NC1CCN(c2nc3c(cc2F)c(=O)c(C(=O)O)cn3-c2ccc(F)cc2F)C1 (stereo not given) [Tosufloxacin p-Toluenesulfonate Hydrate] | -0.88
O=C1CCc2cc(OCCCCc3nnnn3C3CCCCC3)ccc2N1 [Cilostazol] | -0.63
O=C(CCCN1CC=C(n2c(=O)[nH]c3ccccc32)CC1)c1ccc(F)cc1 [Droperidol] | 1.58

Structure (SMILES) | z-score of subpopulation abundance
C=C1CCC2C(C)(CO)C(O)CCC2(C)C1CC=C1C=COC1=O (stereo not given) [Dehydroandrographolide] | 1.6
COc1ccc(C[C@H](N)C(=O)N[C@H]2[C@@H](O)[C@H](n3cnc4c(N(C)C)ncnc43)O[C@@H]2CO)cc1 [Puromycin 2HCl] | -0.06
CC1=C[C@H]2C(=O)O[C@H]3C[C@@H](C/C=C(\C)C[C@@H](C)/C=C/C=C4\CO[C@H](/C1=N\O)[C@@]42O)O[C@@]1(CC[C@H](C)[C@@H](C)O1)C3.CC[C@H]1O[C@]2(CC[C@@H]1C)C[C@@H]1C[C@@H](C/C=C(\C)C[C@@H](C)/C=C/C=C3\CO[C@@H]4/C(=N\O)C(C)=C[C@@H](C(=O)O1)[C@]34O)O2 [Milbemycin Oxime] | -0.7
CC1(C)S[C@@H]2[C@H](NC(=O)Cc3ccccc3)C(=O)N2[C@H]1C(=O)O [Benzylpenicillin potassium] | 0.51
CCn1cc(C(=O)O)c(=O)c2cc(F)c(N3CCNCC3)cc21 [Norfloxacin] | -0.24
CO[C@H]1C[C@@H]2CC[C@@H](C)[C@@](O)(O2)C(=O)C(=O)N2CCCC[C@H]2C(=O)O[C@H]([C@H](C)C[C@@H]2CC[C@@H](OP(C)(C)=O)[C@H](OC)C2)CC(=O)[C@H](C)/C=C(\C)[C@@H](O)[C@@H](OC)C(=O)[C@H](C)C[C@H](C)/C=C/C=C/C=C/1C [Ridaforolimus (Deforolimus, MK-8669)] | 5.01
CC(=O)OC(C)C[N+](C)(C)C (stereo not given) [Methacholine chloride] | 1.46
CCCCCCCN(CC)CCCC(O)c1ccc(NS(C)(=O)=O)cc1 (stereo not given) [Ibutilide Fumarate] | 0.14
Clc1ccc2c(N3CCN(CCCN4CCN(c5ccnc6cc(Cl)ccc56)CC4)CC3)ccnc2c1 [Piperaquine phosphate] | -0.13
CC1(C)S[C@@H]2[C@H](NC(=O)C(c3ccccc3)S(=O)(=O)O)C(=O)N2[C@H]1C(=O)O (stereo not given in full) [Sulbenicillin Sodium] | 1.06
Oc1c(Cl)cc(Cl)cc1Sc1cc(Cl)cc(Cl)c1O [Bithionol] | 1.88
CCCN[C@H]1CCc2nc(N)sc2C1 [Pramipexole 2HCl Monohydrate] | -0.67
COCCCOc1ccnc(C[S+]([O-])c2nc3ccccc3[nH]2)c1C (stereo not given) [Rabeprazole] | 1.56
Cc1c(OCC(F)(F)F)ccnc1C[S@@+]([O-])c1nc2ccccc2[nH]1 [Dexlansoprazole] | 0.17
CCN[C@@H]1C[C@H](N)[C@@H](O[C@H]2OC(CN)=CC[C@H]2N)[C@H](O)[C@H]1O[C@H]1OC[C@](C)(O)[C@H](NC)[C@H]1O [Netilmicin Sulfate] | 0.47
CCCNC(C)C(=O)Nc1ccccc1C (stereo not given) [Prilocaine] | 0.36
C[N+]1(C)[C@@H]2C[C@@H](OC(=O)C(O)(c3cccs3)c3cccs3)C[C@H]1[C@@H]1O[C@@H]12 [Tiotropium Bromide hydrate] | -0.81
CCOC(=O)c1ccc(N)cc1 [Benzocaine] | -1.24
CO[C@H]1C[C@@H]2CC[C@@H](C)[C@@](O)(O2)C(=O)C(=O)N2CCCC[C@H]2C(=O)O[C@H]([C@H](C)C[C@@H]2CC[C@@H](O)[C@H](OC)C2)CC(=O)[C@H](C)/C=C(\C)[C@@H](O)[C@@H](OC)C(=O)[C@H](C)C[C@H](C)/C=C/C=C/C=C/1C [Rapamycin (Sirolimus)] | 3.56
COc1ccc(CC2c3cc(OC)c(OC)cc3CC[N+]2(C)CCC(=O)OCCCCCOC(=O)CC[N+]2(C)CCc3cc(OC)c(OC)cc3C2Cc2ccc(OC)c(OC)c2)cc1OC (stereo not given) [Atracurium Besylate] | 0.39
